# Source: PubChem BioAssay (Tox21)
# Unmarked numbers belong to inactive results. Records with an inconclusive call do not appear. Where a call stands in place of a potency, no number is given. The source made the active and inactive calls. Unless noted, calls follow the shape of the full dose curve.
# Key:
# [1] = qHTS assay to identify small molecule agonists of the estrogen receptor beta (ER-beta) signaling pathway - cell viability counter screen (AID 1259380; active = well fitted curve in the direction sought with a large enough effect in the repeat runs; an effect the other way counts as inactive or inconclusive; also: nearly all actives have a fitted effect of over 30% in size; also: potency is read from the fitted curve at half-maximal effect)
# In short: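 ER-beta-UAS-bla HEK293T cells in medium with 2% charcoal-stripped FBS were preincubated 6 hr at 37C, dosed with compound in DMSO for 16 hr, then after the bla read, CellTiter-Glo was added for 30 min at room temperature; luminescence recorded.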
# [2] = molecular target: Androgen receptor (Homo sapiens) (UniProt P10275); assay: qHTS assay to identify small molecule agonists of the androgen receptor (AR) signaling pathway in the presence of an antagonist (AID 1259381); also: nearly all actives have a fitted effect of over 15% in size
# Chain of Androgen receptor (Homo sapiens) (P10275 whole entry, looked up): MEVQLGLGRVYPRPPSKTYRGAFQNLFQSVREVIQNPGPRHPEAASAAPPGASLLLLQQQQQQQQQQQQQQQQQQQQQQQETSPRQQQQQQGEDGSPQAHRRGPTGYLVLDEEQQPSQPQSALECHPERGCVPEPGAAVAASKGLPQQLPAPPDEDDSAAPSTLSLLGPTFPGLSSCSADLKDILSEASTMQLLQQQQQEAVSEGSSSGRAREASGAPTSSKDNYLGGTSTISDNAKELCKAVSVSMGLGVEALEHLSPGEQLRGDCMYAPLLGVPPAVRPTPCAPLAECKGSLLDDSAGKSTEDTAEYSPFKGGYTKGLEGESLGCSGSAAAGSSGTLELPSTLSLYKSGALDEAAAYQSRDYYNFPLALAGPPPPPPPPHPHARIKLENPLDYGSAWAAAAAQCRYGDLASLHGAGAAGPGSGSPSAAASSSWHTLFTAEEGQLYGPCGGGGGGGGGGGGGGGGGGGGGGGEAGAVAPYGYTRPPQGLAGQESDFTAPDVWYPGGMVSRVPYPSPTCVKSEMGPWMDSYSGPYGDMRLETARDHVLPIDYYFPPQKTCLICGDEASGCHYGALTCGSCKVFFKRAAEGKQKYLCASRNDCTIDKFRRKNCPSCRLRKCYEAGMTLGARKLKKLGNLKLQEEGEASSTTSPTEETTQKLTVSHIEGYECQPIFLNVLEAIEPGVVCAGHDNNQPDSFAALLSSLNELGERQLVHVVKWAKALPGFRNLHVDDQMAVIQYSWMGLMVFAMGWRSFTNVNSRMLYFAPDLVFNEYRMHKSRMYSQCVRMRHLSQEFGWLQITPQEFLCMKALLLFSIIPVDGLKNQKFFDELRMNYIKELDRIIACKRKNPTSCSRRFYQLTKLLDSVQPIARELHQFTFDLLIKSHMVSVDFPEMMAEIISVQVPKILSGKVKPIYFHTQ
# In short: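 MDA-kb2 human breast carcinoma cells carrying an MMTV-luciferase reporter (AR- and GR-responsive) were treated with compounds at 15 concentrations plus 3.0uM final nilutamide for 16hr at 37C without CO2; luminescence was read after ONE-Glo addition.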
# [3] = qHTS assay to identify small molecule antagonists of the estrogen receptor beta (ER-beta) signaling pathway - cell viability counter screen (AID 1259382; active = well fitted curve in the direction sought with a large enough effect in the repeat runs; an effect the other way counts as inactive or inconclusive; also: nearly all actives have a fitted effect of over 55% in size; also: potency is read from the fitted curve at half-maximal effect)
# In short: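 ER-beta-UAS-bla HEK293T cells (2,000/well, 2% charcoal-stripped FBS) were pre-incubated 6 hr at 37C, then given compound plus 1nM final 17-beta-estradiol for 16 hr. Viability was read in the same wells by CellTiter-Glo luminescence after 30 min at room temperature.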
# [4] = molecular target: Estrogen receptor (Homo sapiens) (UniProt P03372); assay: qHTS assay to identify small molecule agonists of the estrogen receptor alpha (ER-alpha) signaling pathway in the presence of an antagonist (AID 1259383); also: top concentration of the series differs between compounds; nearly all actives have a fitted effect of over 15% in size
# Chain of Estrogen receptor (Homo sapiens) (P03372 whole entry, looked up): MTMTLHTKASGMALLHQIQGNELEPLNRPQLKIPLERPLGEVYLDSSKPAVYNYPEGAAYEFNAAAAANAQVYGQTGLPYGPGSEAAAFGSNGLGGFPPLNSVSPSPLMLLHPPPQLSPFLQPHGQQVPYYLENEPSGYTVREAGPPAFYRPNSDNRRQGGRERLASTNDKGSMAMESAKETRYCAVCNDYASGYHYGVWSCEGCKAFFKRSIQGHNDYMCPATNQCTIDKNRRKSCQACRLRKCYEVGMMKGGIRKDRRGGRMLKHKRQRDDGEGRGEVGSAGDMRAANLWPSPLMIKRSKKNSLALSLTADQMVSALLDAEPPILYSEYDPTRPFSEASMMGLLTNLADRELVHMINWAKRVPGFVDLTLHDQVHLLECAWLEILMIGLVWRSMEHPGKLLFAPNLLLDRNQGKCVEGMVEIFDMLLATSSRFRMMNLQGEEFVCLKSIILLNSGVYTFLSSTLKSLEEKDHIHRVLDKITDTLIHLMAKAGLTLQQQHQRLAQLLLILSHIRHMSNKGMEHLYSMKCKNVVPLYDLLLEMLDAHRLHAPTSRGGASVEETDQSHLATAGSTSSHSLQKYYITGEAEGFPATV
# In short: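 VM7Luc4E2 cells (endogenous full-length ER-alpha, 4×ERE-luciferase) were precultured 5 days in phenol red-free medium with 10% charcoal-stripped FBS, given 10.0nM ICI-182,780 (final), then treated with compounds at 15 concentrations for 22hr at 37C; luminescence read with ONE-Glo.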
# [5] = qHTS assay to identify small molecule agonists or antagonists of the thyroid stimulating hormone receptor (TSHR) signaling pathway - wild type cell line counter screen (AID 1259384)
# In short: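 Counter screen in untransfected Hek293: compounds (15-point titration, triplicate) plus phosphodiesterase inhibitor Ro20-1724 added after 18 h plating; 30 min RT. Intracellular cAMP via competitive d2/cryptate immunoassay, 1 h incubation.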
# [6] = molecular target: Thyrotropin receptor (Homo sapiens) (UniProt P16473); assay: qHTS assay to identify small molecule antagonists of the thyroid stimulating hormone receptor (TSHR) signaling pathway (AID 1259385); also: nearly all actives have a fitted effect of over 20% in size; also: potency is read from the fitted curve at half-maximal effect
# Chain of Thyrotropin receptor (Homo sapiens) (P16473 whole entry, looked up): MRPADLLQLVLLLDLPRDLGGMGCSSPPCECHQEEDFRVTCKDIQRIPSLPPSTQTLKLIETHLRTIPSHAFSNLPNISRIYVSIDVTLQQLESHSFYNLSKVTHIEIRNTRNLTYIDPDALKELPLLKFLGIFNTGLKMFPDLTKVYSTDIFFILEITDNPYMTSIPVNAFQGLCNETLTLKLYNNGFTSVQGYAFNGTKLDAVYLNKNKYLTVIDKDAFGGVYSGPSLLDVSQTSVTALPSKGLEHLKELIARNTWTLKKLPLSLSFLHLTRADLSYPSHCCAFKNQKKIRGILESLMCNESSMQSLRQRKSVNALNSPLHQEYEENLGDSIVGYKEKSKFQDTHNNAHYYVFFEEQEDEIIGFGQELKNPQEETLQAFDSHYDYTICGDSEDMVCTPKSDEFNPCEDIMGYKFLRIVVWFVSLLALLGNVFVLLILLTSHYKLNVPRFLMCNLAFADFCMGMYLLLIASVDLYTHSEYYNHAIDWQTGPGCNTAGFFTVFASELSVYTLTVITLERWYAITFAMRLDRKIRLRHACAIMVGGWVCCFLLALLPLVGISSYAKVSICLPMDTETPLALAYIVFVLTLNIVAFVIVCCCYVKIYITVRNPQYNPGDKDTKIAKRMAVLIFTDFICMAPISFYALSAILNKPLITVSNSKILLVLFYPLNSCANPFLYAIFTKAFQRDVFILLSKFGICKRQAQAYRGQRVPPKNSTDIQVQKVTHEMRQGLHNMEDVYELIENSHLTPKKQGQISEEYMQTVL
# In short: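 Antagonist mode: compound-treated TSHR-expressing HEK293 cells were stimulated with 1.5 ng/mL TSH (final) in presence of Ro20-1724 for 30 min at RT. HTRF cAMP detection after 1 h; each compound tested at 15 concentrations, triplicate.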
# [7] = molecular target: Progesterone receptor (Homo sapiens) (UniProt P06401); assay: qHTS assay to identify small molecule agonists of the progesterone receptor (PR) signaling pathway (AID 1346784); also: nearly all actives have a fitted effect of over 30% in size
# Chain of Progesterone receptor (Homo sapiens) (P06401 whole entry, looked up): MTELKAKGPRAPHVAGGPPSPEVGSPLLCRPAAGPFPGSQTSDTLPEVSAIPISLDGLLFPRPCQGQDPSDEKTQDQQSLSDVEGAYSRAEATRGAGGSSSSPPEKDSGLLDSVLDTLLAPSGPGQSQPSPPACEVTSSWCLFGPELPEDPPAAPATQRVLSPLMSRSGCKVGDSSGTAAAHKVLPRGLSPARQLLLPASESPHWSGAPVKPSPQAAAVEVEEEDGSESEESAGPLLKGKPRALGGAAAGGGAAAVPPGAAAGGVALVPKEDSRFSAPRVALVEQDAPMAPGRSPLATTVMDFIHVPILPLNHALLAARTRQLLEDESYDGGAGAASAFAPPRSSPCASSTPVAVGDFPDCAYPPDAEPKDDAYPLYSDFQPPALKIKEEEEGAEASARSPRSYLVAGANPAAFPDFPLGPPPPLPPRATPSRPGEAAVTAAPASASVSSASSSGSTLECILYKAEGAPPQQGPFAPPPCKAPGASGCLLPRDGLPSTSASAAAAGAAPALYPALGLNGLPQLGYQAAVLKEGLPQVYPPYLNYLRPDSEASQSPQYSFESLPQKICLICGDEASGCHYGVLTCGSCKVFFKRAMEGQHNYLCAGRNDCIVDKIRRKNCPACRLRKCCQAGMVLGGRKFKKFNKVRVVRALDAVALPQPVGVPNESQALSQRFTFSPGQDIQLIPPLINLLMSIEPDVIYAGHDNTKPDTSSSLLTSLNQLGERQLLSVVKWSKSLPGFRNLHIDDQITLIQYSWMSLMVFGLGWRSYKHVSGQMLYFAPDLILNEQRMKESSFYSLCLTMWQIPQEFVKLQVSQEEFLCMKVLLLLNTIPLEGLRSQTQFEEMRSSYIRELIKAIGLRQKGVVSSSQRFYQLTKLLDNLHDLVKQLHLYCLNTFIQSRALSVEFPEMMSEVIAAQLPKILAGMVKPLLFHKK
# In short: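 Agonist qHTS: compounds pinned onto 3,000 PR-UAS-bla HEK 293T cells per well in charcoal-stripped serum medium, 16hr at 37C, then beta-lactamase activity measured by LiveBLAzer FRET fluorescence after 2 hours at room temperature.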
# [8] = qHTS assay to identify small molecule agonists of the estrogen receptor alpha (ER-alpha) signaling pathway in the presence of an antagonist - cell viability counter screen (AID 1259386; active = well fitted curve in the direction sought with a large enough effect in the repeat runs; an effect the other way counts as inactive or inconclusive;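 also: series mostly up to about 92 µM; cells exposed to compounds for 22 h at 37 °C before the viability read; nearly all actives have a fitted effect of over 30% in size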)
# In short: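 VM7Luc4E2 cells (endogenous full-length ER-alpha, 4×ERE-luciferase) were held 5 days in phenol red-free medium with 10% charcoal-stripped FBS, plated, then given 10.0nM ICI-182,780 and compounds at 15 concentrations for 22hr at 37C; viability read by CellTiter-Fluor fluorescence.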
# [9] = molecular target: Progesterone receptor (Homo sapiens) (UniProt P06401); assay: qHTS assay to identify small molecule antagonists of the progesterone receptor (PR) signaling pathway (AID 1346795; active = well fitted inhibition curve with a large enough effect in the signal ratio in the repeat runs, not every such curve was filed as active; the % refers to the signal ratio)
# In short: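 Antagonist mode with agonist R5020 at 1 nM final and 16 hr incubation at 37C. Reporter was beta-lactamase driven by UAS in HEK293T (PR-UAS-bla), 2% charcoal-stripped serum; signal from LiveBLAzer FRET substrate, 2 hr at room temperature.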
# [10] = qHTS assay to identify small molecule antagonists of the progesterone receptor (PR) signaling pathway - cell viability counter screen (AID 1346798; active = well fitted curve in the direction sought with a large enough effect in the repeat runs; an effect the other way counts as inactive or inconclusive; also: nearly all actives have a fitted effect of over 50% in size; also: potency is read from the fitted curve at half-maximal effect)
# In short: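 Cytotoxicity read as CellTiter-Glo luminescence (30 min, room temperature) in the same wells as the beta-lactamase readout. HEK293T PR-UAS-bla cells in charcoal-stripped 2% FBS received compound and R5020, then 16 h at 37C, 5% CO2.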
Structure (SMILES),Potency [1],Potency [2],Potency [3],Potency [4],Potency [5],Potency [6],outcome [7],Potency [8],Potency [9],Potency [10]
CCCCCCCCSCc1cc(C)c(O)c(CSCCCCCCCC)c1,inactive,inactive,inactive,inactive,inactive,inactive,inactive,,,
CC(C)(C)c1cc(CCC(=O)OCCSCCOC(=O)CCc2cc(C(C)(C)C)c(O)c(C(C)(C)C)c2)cc(C(C)(C)C)c1O,inactive,inactive,inactive,inactive,inactive,inactive,inactive,inactive,inactive,inactive
O=C1C=CC(=O)N1c1cccc(N2C(=O)C=CC2=O)c1,61.1 µM (active),inactive,68.6 µM (active),inactive,inactive,21.7 µM (active),,,,
CC(C=O)c1ccccc1 (stereo not given),inactive,inactive,inactive,inactive,inactive,inactive,inactive,inactive,inactive,
O=C(c1ccccc1)c1ccc(Cl)cc1,inactive,inactive,inactive,inactive,inactive,inactive,inactive,inactive,inactive,inactive
O=C1c2ccccc2C(=O)c2c(Cl)cccc21,32.4 µM (active),inactive,inactive,inactive,inactive,inactive,inactive,inactive,inactive,inactive
C/C=C/C(=O)C1=C(C)C=CCC1(C)C,inactive,inactive,inactive,inactive,inactive,inactive,inactive,inactive,inactive,inactive
CC(C)C(=O)C(C)C,inactive,inactive,inactive,inactive,inactive,inactive,inactive,inactive,,inactive
C=COCCCC,inactive,inactive,inactive,inactive,inactive,inactive,inactive,inactive,,inactive
CCC(=O)OC/C=C(\C)CCC=C(C)C,inactive,inactive,inactive,inactive,inactive,inactive,inactive,inactive,inactive,
O=C1OCc2ccccc21,inactive,inactive,inactive,inactive,inactive,inactive,inactive,inactive,inactive,inactive
CCc1cccc(C)c1N(C(=O)CS(=O)(=O)O)C(C)COC (stereo not given),inactive,inactive,inactive,inactive,inactive,inactive,inactive,,inactive,
Cc1c[nH]c(=O)[nH]c1=O,inactive,inactive,inactive,inactive,inactive,inactive,inactive,inactive,inactive,inactive
Cc1ccc(C2OC[C@@H]3OC(c4ccc(C)cc4)O[C@H]([C@H](O)CO)[C@@H]3O2)cc1 (stereo not given in full),inactive,inactive,inactive,inactive,inactive,inactive,inactive,inactive,inactive,inactive
CCN(CCC#N)c1ccc(N=Nc2ccc([N+](=O)[O-])cc2)cc1,inactive,inactive,inactive,,inactive,inactive,inactive,inactive,inactive,
c1ccc2c(c1)-c1ccc3ccc4cccc5cc-2c1c3c45,inactive,inactive,inactive,inactive,inactive,,,,,inactive
O=C1CCC(=O)N1,inactive,inactive,inactive,inactive,inactive,inactive,inactive,,inactive,inactive
Nc1ccc2c(S(=O)(=O)O)cccc2c1S(=O)(=O)O,inactive,inactive,inactive,,inactive,inactive,inactive,,inactive,inactive
COC(=O)c1ccc([N+](=O)[O-])cc1,inactive,inactive,inactive,,inactive,inactive,,inactive,,inactive
C/C(=N\[Si](C)(C)C)O[Si](C)(C)C,inactive,inactive,inactive,inactive,,,inactive,inactive,inactive,inactive
[Cl][Sc]([Cl])[Cl],inactive,inactive,inactive,inactive,inactive,inactive,inactive,,inactive,inactive
O=[N+]([O-])c1ccc(CO)cc1,inactive,inactive,inactive,inactive,,,inactive,inactive,inactive,
CC/C(=C(/c1ccc(O)cc1)c1ccc(OCCN(C)C)cc1)c1ccccc1,32 µM (active),inactive,28.5 µM (active),,inactive,inactive,,,,32 µM (active)
